Source: PubChem
A selection: hits, their analogues and other compounds. The true share with any hit is near 32%.
PostGolgi ctrl: yeast control strain growth, post-Golgi counter-screen; inhibition, % at 10 µM; actives 5% (n = 98,000); AID 738; efflux-deficient yeast background strain, growth absorbance A615, 16 h
PostGolgi yeast: growth inhibition of a yeast mutant, post-Golgi transport screen. AID 739. post-Golgi transport phenotypic cell assay. inhibition, % at 10 µM. actives 0.9% (n = 98,000);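 further: yeast cells grown in 1536-well plates; yeast grown about 18 h at 30C before absorbance read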
CYP2C19 inh: blocks human cytochrome P450 2C19; AID 778; actives 21% (n = 96,000); inhibition, % at 5 µM; P33261; CYP2C19 Supersomes, luciferin-H EGE luminescence, 30 min;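 active means CYP2C19 inhibition above a set limit at 5 µM in the primary screen, cut at about 50% in these data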;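 further: plate controls were negative control wells for no effect and 2.5 mM tranylcypromine positive control for full effect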
Target sequence (P33261 whole entry, looked up): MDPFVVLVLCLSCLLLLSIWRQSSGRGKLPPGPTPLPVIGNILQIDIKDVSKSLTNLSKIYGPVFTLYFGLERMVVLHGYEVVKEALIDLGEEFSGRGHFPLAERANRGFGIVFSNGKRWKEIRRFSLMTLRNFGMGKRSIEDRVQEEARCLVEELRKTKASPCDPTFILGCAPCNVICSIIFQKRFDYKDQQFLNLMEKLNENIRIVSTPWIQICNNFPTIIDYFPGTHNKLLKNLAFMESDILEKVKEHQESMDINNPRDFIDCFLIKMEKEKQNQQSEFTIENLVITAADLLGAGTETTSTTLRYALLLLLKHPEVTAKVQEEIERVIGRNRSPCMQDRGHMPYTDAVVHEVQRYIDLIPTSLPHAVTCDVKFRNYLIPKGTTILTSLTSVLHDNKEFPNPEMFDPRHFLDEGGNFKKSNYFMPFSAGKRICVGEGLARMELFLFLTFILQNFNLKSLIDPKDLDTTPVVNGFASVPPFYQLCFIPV
CYP2C9 activ: increases human cytochrome P450 2C9 activity; activation factor at 5 µM; P11712; recombinant CYP2C9, luciferin-H conversion, luminescence; stronger effect = higher value; factor 1 = untreated enzyme, 0 = blocked; actives 1.4% (n = 96,000);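 active means activation factor of 2 or more for CYP2C9 at a 5 µM dose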;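 further: 0 = sulfaphenazole-blocked wells and 1 = vehicle-only wells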
CYP2C9 inh: human CYP2C9 inhibition | CYP2C9 Supersomes, luciferin-H conversion, luminescence | P11712 | actives 20% (n = 96,000) | inhibition, % at 5 µM;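 active means blocking of liver enzyme CYP2C9 beyond about 50% at 5 µM, limit read from the data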
CYP2C19 activ: cytochrome P450 2C19 (human) activation. P33261. recombinant CYP2C19, luciferin-H EGE luminescence; stronger effect = higher value; 0 = fully inhibited enzyme, 1 = untreated enzyme. activation factor at 5 µM. 96,000 tested, under 10 active. AID 1025;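 active means activation factor of at least 2 at 5 µM in the primary screen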;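 further: 0 = wells with 2.5 mM tranylcypromine and 1 = vehicle-only wells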
Numbers without * were called inactive; nt = not tested or not shown. Unless noted, no stated cut-off is given here; in the data, active means inhibition above about 30%; inactive means the rest.

SMILES	PostGolgi ctrl	PostGolgi yeast	CYP2C19 inh	CYP2C9 activ	CYP2C9 inh	CYP2C19 activ
COc1cccc(-c2nnc(N(C)C(=O)C3CCOC3)s2)c1 (configuration not stated)	5	-3	30	0.7	34	0.7
COc1ccc(-n2c(=O)[nH]cc(C(=O)N3CCCc4ccccc43)c2=O)cc1	2	19	16	0.7	27	0.8
Cc1cccc(CCNC(=O)C2CCN(S(=O)(=O)c3c(C)nn(C)c3C)CC2)c1	3	1	6	1.4	-43	0.9
Cc1ccc(C)c(N(CC(N)=O)S(C)(=O)=O)c1	16	-3	-7	1.1	-14	1.1
CCOC(=O)C1=C(C)OC(N)=C(C#N)C1c1ccc(O)c(OC)c1 (configuration not stated)	-3	0	49	0.7	33	0.5
O=C(CSc1nc(-c2ccccc2)cc(=O)[nH]1)NCc1ccc2c(c1)OCO2	-3	1	-5	0	96*	1
CCc1c(C)nc(SCC(=O)N2CCc3ccccc32)[nH]c1=O	-14	-4	8	0.9	9	0.9
CCC(=O)Nc1nc(=S)ss1	4	-2	23	0	99*	0.8
O=C(Nc1ccc(Cl)cc1)N1CCC(c2nc(-c3cccs3)no2)CC1	44*	nt	22	0.8	18	0.8
CCOC(=O)c1cc2c(C(F)(F)F)cc(-c3cccnc3)nc2o1	5	12	12	0.8	17	0.9
CCN(CC)S(=O)(=O)c1ccc(NC(=O)CN(c2ccc(OC)cc2OC)S(C)(=O)=O)cc1	24	-2	86*	0	100*	0.1
Cn1nnnc1SCC(=O)Nc1ccccc1Cc1ccccc1	1	-2	55*	0.4	58*	0.4
O=C(C/C=N/OCc1c(Cl)cccc1Cl)c1ccccc1	4	-1	22	1	0	0.8
C=CCN(C(=O)CCC(=O)Nc1cc(C)on1)C(C(=O)NC1CCCC1)c1cccnc1 (configuration not stated)	17	-2	45	0.3	68*	0.6
CC(C)OC(=O)C(NC(=O)c1ccccc1)=C1CCCCC1	3	-3	14	0.7	34	0.9
Cn1nnnc1SCC(=O)Nc1ccccc1N1CCCCC1	3	13	nt	nt	nt	nt
CCC(=O)Nc1cccc(-c2nc3ccccc3o2)c1	2	-7	54*	0.8	22	0.5
CCC(Sc1ccc2nnc(-c3ccc(F)cc3)n2n1)C(=O)OC (configuration not stated)	12	8	27	0.4	61*	0.7
O=C(O)c1cc2c(ccc3ccccc32)[nH]1	8	3	-10	1.1	-8	1.1
CCN=C(Nc1ccc2c(c1)OCO2)SC1CC(=O)N(c2ccccc2F)C1=O (configuration not stated)	17	-1	47	0	100*	0.5
COc1cc(C(=O)Nc2ccc3c(c2)OCCO3)ccc1OC(F)F	-1	2	88*	1.8	-81	0.1
O=C(NC1CCCCC1)C(Cc1ccccc1)N1C(=O)C2C3CCC(C3)C2C1=O (configuration not stated)	7	-3	16	0.9	15	0.8
CCc1nc(SCC(=O)Nc2cccc(C(F)(F)F)c2)c2c(=O)n(C)c(=O)n(C)c2n1	2	-1	66*	0.5	52*	0.3
O=C1c2oc3ccc(Cl)cc3c(=O)c2C(c2cccc(Br)c2)N1CCO (configuration not stated)	14	-2	50*	0.7	34	0.5
COc1ccc(NC(=O)Cc2ccc(Cl)cc2)cc1NC(=O)c1ccco1	3	-1	74*	0.4	65*	0.3
SMILES	PostGolgi ctrl	PostGolgi yeast	CYP2C19 inh	CYP2C9 activ	CYP2C9 inh	CYP2C19 activ
CCn1c(SCC(=O)Nc2ccc(OC)c(OC)c2)nnc1-c1cccs1	12	4	5	0.9	7	0.9
O=C(CN(c1ccccc1)S(=O)(=O)c1ccc(F)cc1)N1CCCCCC1	20	10	10	0.9	7	0.9
CC(Cl)C(=O)Nc1ncc(C(F)(F)F)cc1Cl (configuration not stated)	1	6	-20	0.9	10	1.2
CCCCn1c(SCC(=O)N2CC(C)CC(C)C2)nc2cc(S(N)(=O)=O)ccc21 (configuration not stated)	-7	-7	-3	0.9	12	1
Cc1ccc(CNc2ccc3c(c2)ncn3C)cc1	19	5	62*	1	1	0.4
Cc1cc(C)n2cc(CSCc3ccco3)nc2n1	1	-5	9	0.3	70*	0.9
